Source: PubChem (National Center for Advancing Translational Sciences (NCATS))
In the library only some 1.3% were active in any assay of this set; here they are far more common.
GALK inh – blocks human galactokinase activity. hit rate 0.007% among 270,000. Purified GALK, Kinase-Glo residual ATP luminescence. P51570. AID 1868. Potency, µM (series often up to 57.5 µM), hits mostly inhibitors
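Galactose (100 uM) and ATP (35 uM) were turned over by 5 nM GALK for 1 h at RT. Kinase-Glo Plus then converted the remaining ATP into a luminescent signal.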
TrxR1 inh – inhibitors of rat thioredoxin reductase 1. recombinant rTrxR1, NADPH fluorescence consumption, selenite substrate. hit rate 1% among 390,000. O89049. Potency, µM (series often up to 114 µM), hits mostly inhibitors. AID 588453; further: nearly all actives have a fitted effect of over 65% in size
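Rat TrxR1 (90 nM in the dispensed reagent) was pre-reduced with 400 uM NADPH for 5 min at room temperature, then incubated with compound for 15 min. After 400 uM selenite was added, NADPH fluorescence (Ex 340/Em 450 nm) was followed for 8 min.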
TrxR1 substrate – substrates of rat thioredoxin reductase 1; AID 588456; O89049; Potency, µM (top dose mostly 114 µM); hit rate 0.01% among 390,000; purified TrxR1 substrate turnover, NADPH consumption readout; further: nearly all actives have a fitted effect of over 50% in size
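Rat TrxR1, dispensed at 90 nM, was prereduced with 400 uM NADPH (final) for 5 min at ~22 deg C, then incubated with compound 15 min before 400 uM selenite. A first-read NADPH fluorescence drop versus no-compound background flagged substrates.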
KAT2A inh – GCN5L2 (KAT2A) acetyltransferase inhibition; hit rate 0.21% among 390,000; GCN5L2 HAT assay, ThioGlo1 CoA-SH fluorescence; Q92830; Potency, µM (highest dose often 58.9 µM), actives largely listed as inhibitors
Target sequence (Q92830 whole entry, looked up): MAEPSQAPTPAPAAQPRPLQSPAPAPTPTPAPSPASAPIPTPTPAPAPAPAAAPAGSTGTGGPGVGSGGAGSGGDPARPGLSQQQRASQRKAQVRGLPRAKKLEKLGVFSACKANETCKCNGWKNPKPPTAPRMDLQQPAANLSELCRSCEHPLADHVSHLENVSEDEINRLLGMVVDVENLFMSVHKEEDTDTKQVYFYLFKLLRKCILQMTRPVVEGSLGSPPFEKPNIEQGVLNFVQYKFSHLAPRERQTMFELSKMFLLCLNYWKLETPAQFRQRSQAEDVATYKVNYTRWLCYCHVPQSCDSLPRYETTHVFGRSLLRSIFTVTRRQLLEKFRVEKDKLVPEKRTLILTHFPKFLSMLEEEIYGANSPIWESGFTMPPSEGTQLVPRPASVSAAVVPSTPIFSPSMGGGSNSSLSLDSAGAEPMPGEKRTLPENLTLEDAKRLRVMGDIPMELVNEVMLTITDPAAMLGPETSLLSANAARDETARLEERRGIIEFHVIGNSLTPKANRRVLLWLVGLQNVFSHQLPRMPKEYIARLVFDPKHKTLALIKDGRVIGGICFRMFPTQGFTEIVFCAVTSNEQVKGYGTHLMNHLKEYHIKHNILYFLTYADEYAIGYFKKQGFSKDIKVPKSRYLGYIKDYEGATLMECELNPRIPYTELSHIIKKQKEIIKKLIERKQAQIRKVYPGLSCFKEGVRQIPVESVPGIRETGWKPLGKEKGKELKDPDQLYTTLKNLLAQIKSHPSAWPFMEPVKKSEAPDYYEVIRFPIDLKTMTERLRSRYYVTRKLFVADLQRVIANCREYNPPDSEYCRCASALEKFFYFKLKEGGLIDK
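Fluorescence readout, Ex340nm/Em540nm: ThioGlo1 (50uM final) reacts with free CoA thiol released as 20nM GCN5L2 acetylates H3(1-25) peptide (75uM) using acetyl-CoA (70uM). Compound and enzyme sat 15 min beforehand; 20 min room-temperature reaction.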
Giardia killer – Giardia lamblia killing; Giardia lamblia trophozoite viability; activity change, % at 7.66 µM, hits read low; hit rate 0.15% among 340,000; in the data active means activity change below about -80%; inconclusive means between about -30% and that limit;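 further: parasites exposed to compound for two days anaerobically before the ATP read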
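Trophozoites 100 cells/well + cpd; 48 hrs, 37 deg C, anaerobic. ATPLite 1-Step added, 15-30 min RT, luminescence read (ATP-based viability).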
Pin1 inh – blocks the human prolyl isomerase Pin1; Pin1 FP peptide displacement, HiFluor488, 10 min; Potency, µM (doses to about 115 µM), usual class: inhibitors; hit rate 0.009% among 390,000; Q13526; active means well fitted inhibition curve with a large enough effect in the polarisation, with a control signal flat, not every such curve was filed as active; inconclusive means small, poorly fitted or top-dose-only effect, or effect the other way, or a change in a side signal; inactive means no such curve, though single readings can be large or run the other way; the % refers to the polarisation
Hits are given with their value; n = inactive; u = inconclusive; x = no result given; [ ] = dose if it differs, or a comment. Unless noted, the call rests on the fitted dose curve; in most records, active means well fitted curve in the direction sought with a large enough effect; inconclusive means small, poorly fitted or top-dose-only effect, or another doubt; inactive means no such curve, though single readings can be large; an effect the other way counts as inactive or inconclusive.

SMILES	GALK inh	TrxR1 inh	TrxR1 substrate	KAT2A inh	Giardia killer	Pin1 inh
Cc1cc2n(n1)SC(Nc1ccc(F)c(Cl)c1)N2 (stereo not given)	n	14µM	n	n	n	n
Oc1ccc(CN2CCCc3ccccc32)c2cccnc12	n	1.3µM	n	n	n	n
O=C(/C=C/c1ccccc1Cl)c1ccc(O)cc1	n	n	n	n	n	n
CCS(=O)(=O)N1CCc2cc(C(=O)NCc3ccccc3Cl)ccc21	x	n	n	n	x	n
Cn1cc(C(C[N+](=O)[O-])c2ccccc2)c2ccccc21 (stereo not given)	n	n	n	n	n	n
O=C(Nc1cccc(NC(=O)c2ccc([N+](=O)[O-])o2)c1)c1ccco1	n	u	n	n	-85	n
COC(=O)c1ccc(NC(=O)COC(=O)CSc2nc(C)cc(C)n2)cc1	n	n	n	0.71µM	n	n
COc1ccc(-c2nc3ccccc3c(=O)n2Cc2ccccc2)cc1OCc1ccc(NC(C)=O)cc1	x	x	x	x	x	n
CCc1nnc(NC(=O)c2nc(S(=O)(=O)Cc3ccccc3)ncc2Cl)s1	n	44.7µM	n	n	n	n
O=C(COc1cccnc1[N+](=O)[O-])c1ccc(Cl)s1	n	25µM	n	u	n	u
COc1ccc(OC)c(NC(=O)c2c(NCc3ccc(C)o3)sc3c2CCCCC3)c1	x	14µM	n	n	x	n
OCCn1c(CSc2nnc(-c3ccco3)n2-c2ccccc2)nc2ccc(Cl)cc21	n	20µM	n	n	n	n
O=C(Nc1ccc(NC(=O)c2ccc([N+](=O)[O-])o2)cc1Cl)c1ccco1	n	n	n[0.0914 µM]	n	-92	n
O=C(COC(=O)Cc1cccc(C(F)(F)F)c1)NCc1ccco1	x	35.5µM	n	n	n	n
CCn1c(=O)cc(OCC(=O)N(C)c2ccc(OC)cc2)c2ccccc21	x	n	n	n	x	n
Cn1cnc([N+](=O)[O-])c1Oc1cccc2ccccc12	n	8.9µM	n	n	n	n
Cc1ccc(CNC(=O)COCc2cc(-c3ccc4c(c3)OCO4)on2)cc1	x	n	n	n	x	n
CC(=O)N1c2ccccc2[C@@H](C)[C@@H]1C	x	n	n	n	n	n
Cc1ccc(S(=O)(=O)N2CCCCC2)cc1NC(=O)COC(=O)c1ccc(=O)[nH]c1	x	n	n	n	n	n
COc1cccc(-c2ccc3c(N)c(C(=O)c4ccc(Cl)cc4)sc3n2)c1	x	n	n	n	x	n
Cc1ccc(/C=C/S(=O)(=O)NCC(=O)OCC(=O)Nc2ccc(C(N)=O)cc2)cc1	x	n	n	n	n	n
N#CCCCN1C(=O)C(O)(CC(=O)c2ccc3c(c2)OCCO3)c2ccccc21 (stereo not given)	n	n	n	n	n	n
Nc1c(N2CCCC2)cc(Cl)c2nonc12	n	25.1µM	n	n	n	u
CCN(Cc1ccc(OC)c(F)c1)C(=O)CCl	n	25.1µM	n	n	n	n
COc1ccc(C(=O)O)cc1COc1ccc(NC(C)=O)cc1	x	x	x	x	x	n
SMILES	GALK inh	TrxR1 inh	TrxR1 substrate	KAT2A inh	Giardia killer	Pin1 inh
CCOC(=O)C1=C(C)N=c2s/c(=C3/C(=O)Nc4ccccc43)c(=O)n2C1c1ccc(C)cc1 (stereo not given)	n	45µM	n	n	n	n
O=C(COC(=O)/C=C/c1ccco1)Nc1cc(S(=O)(=O)N2CCOCC2)ccc1Cl	x	35µM	n	n	n	n
Cc1ccc(Cl)cc1NC(=O)CCn1c(=O)c2cccn2c2cccnc21	x	n	n	n	x	n
Cc1cc(NC(=O)CCS(=O)(=O)c2nc(-c3ccccc3)cc(C(F)(F)F)n2)no1	n	18µM	n	n	n	n
CNc1cccccc1=S	n	7.9µM	n	u	n	u
C#CCSc1nccc(-c2nn(-c3ccc(C)cc3)ccc2=O)n1	n	79µM	n	n	n	u
O=C1c2ccccc2C(=O)N1c1cccc(=O)[nH]1	x	x	x	x	x	n
CC1(C)CC(=O)c2sc(NC(=O)c3ccccc3)nc2C1	n	x	x	n	x	x
Cc1ccc(N2C(=O)C3C4C=CC(CNC(=S)N5CCN(c6cccc(C)c6)C(C)C5)(O4)C3C2=O)cc1 (stereo not given)	n	16µM	n	n	n	n
O=C(O)CCCCC1CCSS1 (stereo not given)	n	n	n	3.2µM	n	n
C[C@@H](Oc1ccc(Oc2cnc3ccc(Cl)cc3n2)cc1)C(=O)O	x	n	x	x	x	x
O=C(CNC(=O)c1ccco1)OCC(=O)c1ccc2c(c1)CCCC2	x	79µM	n	n	n	u
O=C(Oc1oc(-c2ccco2)nc1C=Nc1ccccc1)c1ccco1	n	2.24µM	n	n	n	n
O=C(NC(=S)Nc1ccc(S(=O)(=O)N2CCCCC2)cc1)c1ccccc1	n	11µM	n	n	n	n
O=C(NC1CSC/C1=N\O)c1ccccc1 (stereo not given)	n	n	n	n	n	n
CCC1CN(C(=O)N2CCC(C(=O)NCCC3=CCCCC3)CC2)c2cc(C)ccc2O1 (stereo not given)	x	n	n	n	x	n
O=C(N=Nc1c(O)[nH]c2ccccc12)c1ccc2c(c1)OCO2	n	n	n	n	-82	n
FC(F)(F)c1ccc(C2Nc3cccc4cccc(c34)N2)cc1	n	28µM	n	n	n	n
Cc1noc(C)c1-c1nc(N(C)C)c2ccccc2n1	x	x	x	n	x	x
COCCOC(=O)N1CCN(/[N+]([O-])=N/Oc2ccc([N+](=O)[O-])cc2[N+](=O)[O-])CC1	x	8.91µM	n[0.457 µM]	x	x	x
Cc1cc2oc(C(=O)Nc3c(C(=O)Nc4ccccc4)oc4ccccc34)cc(=O)c2cc1C	x	n	n	n	x	n
C#CCN1C(=O)C(O)(CC(=O)/C=C/c2ccco2)c2ccccc21 (stereo not given)	n	40µM	n	n	n	n
O=C1c2ccccc2NC(c2ccc(Br)o2)N1O (stereo not given)	x	u	n	n	n	n
COc1cccc(Cn2ncc3c4sc(C)cc4n(C)c3c2=O)c1	x	x	x	x	x	n
Cc1ccc2nc(/C(C#N)=C\c3ccc(N4CCOCC4)o3)[nH]c2c1	n	12.6µM	n	n	n	u
SMILES	GALK inh	TrxR1 inh	TrxR1 substrate	KAT2A inh	Giardia killer	Pin1 inh
O=C(COc1cccnc1[N+](=O)[O-])Nc1ncc(Cl)cc1Cl	x	n	n	u	-80	u
COc1cccc(C2=CC(c3ccccc3F)n3ncc(C(=O)Nc4ccc(F)cc4)c3N2)c1 (stereo not given)	x	n	n	u	x	u
O=Cc1cc2cc3c(cc2nc1Cl)OCCO3	n	n	n	n	n	n
CCOc1ccccc1NC(=O)CSc1cn(CC(=O)N2CCCCCC2)c2ccccc12	x	n	n	n	x	n
CC(C)(C)n1ncc2c(=O)n(Cc3cc(F)ccc3Cl)cnc21	x	n	n	x	x	x
CCN(CC)c1ccc(S(=O)(=O)N2CCOCC2)cc1NC(=O)COC(=O)/C=C/c1ccco1	x	n	n	x	n	n
COc1ccccc1-c1nc(S(=O)(=O)c2ccccc2)c(N2CCCCC2)o1	n	0.89µM	n	n	n	u
COC(=O)[C@@]1(Cc2ccc(OC)cc2)[C@H]2c3cc(C(=O)N4CCCC4)n(CCn4cc([N+](=O)[O-])nc4C)c3C[C@H]2CN1C(=O)c1ccccc1	x	n	n	n	-83	n
